Most compounds without a hit are left out; they make up all but 0.17% or so of the library.
Apoferritin bind: qHTS Assay for Identification of Novel General Anesthetics. apoferritin/1-aminoanthracene competitive binding, fluorescence. Potency, µM (highest dose often 77.5 µM), without a hit: top-dose activity change, negative = displacement, hits mostly inhibitors. 350,000 tested, 0.074% active; also: % is scaled to controls: 0 for no effect and ±100 for the full control effect; nearly all actives have a fitted effect of over 20% in size
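10 uM apoferritin + 50% sat. 1-AMA, PBS; cpd 10 min RT; Ex380/Em535 endpoint; normalized to free probe vs complex; 4-param Hill fit; propofol titration as pos. ctrl.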
GRP78 ERSR act: qHTS for Inducers of the Endoplasmic Reticulum Stress Response (ERSR) in Human Glioma: qHTS; U87-MG GRP78 promoter luciferase reporter, 16 h; Potency, µM, without a hit: at the top dose activation, actives largely listed as activators; 420,000 tested, 0.02% active; also: series mostly up to about 76 µM; % of control where 0% means no effect; nearly all actives have a fitted effect of over 35% in size
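Stably transfected U87-MG human glioma cells carrying a GRP78-based luminescent sensor were seeded at 1000 cells/well, pin-dosed with compounds and incubated 16 h. Luciferase reagent was then added, and end-point luminescence was read after 10 min at room temperature.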
RGS4 inhibitor: Inhibitors of Regulator of G Protein Signaling (RGS) 4: qHTS. Potency, µM (top dose mostly 114 µM), for inactives: at the highest dose activity change, negative = inhibition, actives largely listed as inhibitors. Transcreener GDP fluorescence polarization, RGS4-accelerated GTP hydrolysis. 390,000 tested, 0.039% active. Regulator of G-protein signaling 4 (Homo sapiens), P49798; also: % is scaled to controls: 0 for no effect and ±100 for the full control effect; nearly all actives have a fitted effect of over 75% in size
Target sequence (P49798 whole entry, looked up): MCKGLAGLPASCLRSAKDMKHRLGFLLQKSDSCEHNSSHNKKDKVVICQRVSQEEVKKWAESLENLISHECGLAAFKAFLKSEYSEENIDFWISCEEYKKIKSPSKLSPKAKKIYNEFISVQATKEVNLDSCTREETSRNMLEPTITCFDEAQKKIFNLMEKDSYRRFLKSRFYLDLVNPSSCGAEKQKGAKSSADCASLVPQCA
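MLSMR compounds (23 nl, pin-transferred) preincubated 10 min at room temperature with a 500nM (2x) first reagent, then RGS4 at 900nM (2x) plus Transcreener GDP mix added; fluorescence polarization (620/688 nm) read before and after 90 min at 30 °C.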
B2AR arrestin: qHTS assay of beta-arrestin-biased ligands of beta2-adrenergic receptor; 330,000 tested, 0.02% active; beta-arrestin recruitment to beta2AR, cell-based reporter; Potency, µM (series often up to 46.1 µM), for the others: at the top dose activation, most hits filed as activators;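 also: 0% = DMSO controls and full agonism = EC100 isoproterenol or metaproterenol; nearly all actives have a fitted effect of over 65% in size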
Pin1 inh: qHTS Assay to Find Inhibitors of Pin1. Peptidyl-prolyl cis-trans isomerase NIMA-interacting 1 (Homo sapiens), Q13526. Pin1 FP peptide displacement, HiFluor488, 10 min. Potency, µM (top dose mostly 115 µM), inactives show at the highest dose activity, negative = inhibition, most hits filed as inhibitors. 390,000 tested, 0.009% active. AID 504891, 2011; active = well fitted inhibition curve with a large enough effect in the polarisation, with a control signal flat, not every such curve was filed as active; inconclusive = small, poorly fitted or top-dose-only effect, or effect the other way, or a change in a side signal; inactive = no such curve, though single readings can be large or run the other way; the % refers to the polarisation; also: % is scaled to controls: 0 for no effect and ±100 for the full control effect
Target sequence (Q13526 whole entry, looked up): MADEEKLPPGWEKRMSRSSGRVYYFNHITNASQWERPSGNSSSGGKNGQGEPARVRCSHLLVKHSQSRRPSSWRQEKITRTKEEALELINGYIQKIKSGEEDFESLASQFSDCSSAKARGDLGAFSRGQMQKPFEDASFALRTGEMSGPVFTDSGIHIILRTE
MmCpn inh: Inhibitors of TCP-1 ring complex (TRiC) of Methanococcus maripaludis (MmCpn): qHTS; purified Mm-Cpn ATPase, ADP Transcreener TR-FRET; Potency, µM (highest dose often 76.9 µM), inactives show at the top dose activity, negative = inhibition, hits mostly inhibitors; 330,000 tested, 0.031% active; also: % is scaled to controls: 0 for no effect and ±100 for the full control effect; nearly all actives have a fitted effect of over 80% in size
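Quantitative HTS used 25 nM Mm-CPN and 10 uM ATP in magnesium/KCl Tris buffer, pH 7.4, with 1 mM DTT. Hydrolysis ran 30 min at 37°C; ADP was read by HTRF.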
Numbers without * were called inactive; ? = inconclusive; . = no result shown; ! = not active in a repeat; [ ] = another dose, or the depositor's remark. Unless noted, calls follow the shape of the dose curve; as a rule, active = well fitted curve in the direction sought with a large enough effect; inconclusive = small, poorly fitted or top-dose-only effect, or another doubt; inactive = no such curve, though single readings can be large; an effect the other way counts as inactive or inconclusive. Potency is read from the fitted curve at half-maximal effect.

SMILES	Apoferritin bind	GRP78 ERSR act	RGS4 inhibitor	B2AR arrestin	Pin1 inh	MmCpn inh
Cc1ccc(NC(=S)NNC(C)(C)C)cc1	-5%	?	1%	8.9µM*	-5%	0%
COc1ccc(C2Nc3ccccc3C(=O)N2CCCN(C)C)cc1COc1ccc(NC(C)=O)cc1 (stereo not drawn)	.	.	.	.	2%	.
Cc1ccc(S(=O)(=O)CNC(=S)c2ccc3ccccc3c2)cc1	25µM*	2%	-3%	?	-10%	-2%
O=C1CCc2cc(S(=O)(=O)Nc3ccc(F)c(Cl)c3)ccc2N1	.	.	.	.	1%	.
COc1ccc(C2Nc3ccccc3C(=O)N2Cc2ccccc2C(F)(F)F)cc1COc1ccc(NC(C)=O)cc1 (stereo not drawn)	.	.	.	.	9%	.
COc1ccc2c(-c3ccc(OCCN4CCOCC4)cc3)c(-c3ccccc3OC)sc2c1	.	-1%	16%	0%	-8%	32µM*
CCCC(C)NS(=O)(=O)c1ccc(OC)c(C)c1 (stereo not drawn)	16µM*	?	12%	0%	5%	1%
O=c1c2ccccc2nc2sc(Nc3cccc(Br)c3)nn12	.	.	.	.	0%	.
O=C(Nc1ccccc1)C1CCN(c2nc(-c3ccc(Br)cc3)cs2)CC1	.	.	.	.	32%	.
CN=c1nc(-c2ccccc2)n(-c2ccccc2)s1	.	-15%	3.8µM*	0%	1%	?
CC1(C)N=C(Nc2nc3ccccc3o2)NC2=C1C(=O)CCC2	.	.	.	.	-10%	.
COc1cc(OC)c2c(c1)OC(c1ccccc1)CC2=O (stereo not drawn)	.	-1%	5.3µM*	.	.	.
COc1ccc(NC2C[C@H]3CCCC(=O)N4CC[C@@H](C2)[C@@H]34)cc1 (stereo partly drawn)	-13%[110 µM]	50µM*	.	.	.	.
CCCn1cnc2c1c(=O)n(CCCCC(C)=O)c(=O)n2C	.	-2%	24µM*!	.	?	.
CCCN(c1ccc(C(C)C)cc1)S(=O)(=O)c1ccc2c(c1)oc(=O)n2CC(=O)OCC	81%	20µM*	15%	.	-3%	.
C=CCn1c(-c2ccc(Cl)cc2)c[nH]c1=S	-6%	4%	-44%	20µM*	2%	-18%
N#C/C(=C\c1c(Cl)cccc1Cl)c1nc2ccccc2[nH]1	-9%	-1%	5%	0%	-4%	-1%
CN(C)C(=S)NC(C)(C)C	5%	-2%	-8%	-1%	-6%	45µM*
OCCNc1nc(Nc2ccc(Br)cc2)nc2ccccc12	-9%	?	-47%	0%	2%	2%
COc1cc(C(=O)Nc2ccc(S(=O)(=O)Nc3nccc(C)n3)cc2)cc(OC)c1OC	10%	32µM*	-17%	-1%	-7%	1%
S=C(NCCCNc1ccc(Br)cn1)NCCCc1cnc[nH]1	.	.	.	.	-2%	.
CCOC(=O)C1CCCN(C(=O)Cn2ncc3c4ccccc4n(Cc4ccccc4)c3c2=O)C1 (stereo not drawn)	172%	14%	4%	.	27%	.
CN1CCN(Cc2cc(COCc3ccccc3)c3cccnc3c2O)CC1	-10%	-1%	-7%	2.5µM*	-11%	2%
COc1ccc(C(=O)c2sc(Nc3cccc(OC)c3)c(C(=O)Nc3cccc(C)c3C)c2N)cc1	-25%	13µM*	-27%	1%	2%	-9%
O=C(O)Cc1c[nH]c2ccc(O)cc12	.	-2%	21µM*!	.	4%	.
Nc1cc([N+](=O)[O-])ccc1Nc1ccccc1	16µM*	1%	-16%	0%	20%	0%
